Values joined by “and” are separate entries in the source; they are usually repeats but may differ in a detail not shown here. Equal entries are not always repeated. Records with an inconclusive call do not appear. Some compounds were tested as several samples or in several runs, with calls that do not always agree. Active and inactive are the calls of the source. The calls were made as follows, unless noted: active = hit-call score of the fitted dose curve at least 0.9, where 1 is the maximum; inactive = score below 0.9.

The source of these data is PubChem BioAssay (EPA / NIEHS).

Assay [1] is described as follows: IUF_NPC2c_oligodendrocyte_migration_120hr: Leibniz Research Institute for Environmental Medicine (IUF) 120-hour Neural Progenitor Cell Migration Assay for Oligodendrocyte Migration (NPC2c) (AID 2284297).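 Also: O4-positive oligodendrocyte migration distance divided by radial glia migration distance.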 A digest of the protocol: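 Using fetal brain neural progenitor spheres differentiating in N2 medium at 37C, compounds were present for 120 h. Oligodendrocyte migration distance, normalized to radial glia migration, was measured from imaged O4 staining.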

Assay [2] can be described thus: IUF_NPC2a_radial_glia_migration_120hr: Leibniz Research Institute for Environmental Medicine (IUF) 120-hour Neural Progenitor Cell Migration Assay for Radial Glia Migration (NPC2a) (AID 2284298). The gist of the method:
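Exposure of 0.3 mm primary hNPC spheres runs day 0 to 120 h with a half-volume medium change at day 3. Fixed cells get Hoechst staining; high-content analysis of nuclear positions yields radial glia migration distance per well, compared against DMSO controls.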

Assay [3] is described as follows: IUF_NPC2a_radial_glia_migration_72hr: Leibniz Research Institute for Environmental Medicine (IUF) 72-hour Neural Progenitor Cell Migration Assay for Radial Glia Migration (NPC2a) (AID 2284299). The gist of the method:
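Radial glia migration (µm, sphere core edge to migration front, four directions averaged) from brightfield images at 72 h; hNPC spheres differentiating on PDL/laminin in N2 medium, compound exposure at 7 concentrations from plating.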

A short description of assay [4]: IUF_NPC2b_neuronal_migration_120hr: Leibniz Research Institute for Environmental Medicine (IUF) 120-hour Neural Progenitor Cell Migration Assay for Neuron Migration (NPC2b) (AID 2284300). A digest of the protocol: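 Fetal human NPC spheres migrate on PDL/laminin during 120 h compound treatment; neuronal migration distance, glia-normalized, scored versus DMSO control.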

A short description of assay [5]: IUF_NPC3_neuronal_differentiation_120hr: Leibniz Research Institute for Environmental Medicine (IUF) 120-hour Neuronal Differentiation Assay (NPC3) (AID 2284301). The gist of the method: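 hNPC spheres, PDL/laminin, DMEM/F12 3:1 + 1% N2, 37C, 5% CO2; 7 concentrations + solvent control, 5 d exposure, half-change day 3. Fix 120 h; TUBB3/Hoechst ICC, CNN neuron calling; % neurons vs nuclei, DMSO-normalized.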

A short description of assay [6]: IUF_NPC4_neurite_length_120hr: Leibniz Research Institute for Environmental Medicine (IUF) 120-hour Neuronal Morphology Assay for Neurite Length (NPC4) (AID 2284302). A digest of the protocol: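 hNPC spheres (0.3 mm, fetal brain GW 16-19) on PDL/laminin, DMEM:F12 3:1 + 1% N2, 37C 5% CO2; 7 concs + solvent control, day 0-5, half medium change d3; fix 120 h, TUBB3 ICC, mean neurite length um vs DMSO.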

A short description of assay [7]: IUF_NPC4_neurite_area_120hr: Leibniz Research Institute for Environmental Medicine (IUF) 120-hour Neuronal Morphology Assay for Neurite Area (NPC4) (AID 2284305; active = hit-call score of the fitted dose curve at least 0.9, where 1 is the maximum). The gist of the method:
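hNPC spheres on PDL/laminin, N2 medium, 37C/5% CO2; dosed day 0, half-medium refresh day 3; fixed 120 h; TUBB3/Hoechst ICC, high-content imaging; neurite area = mean pixels per neuron (nuclei excluded); DMSO baseline, max 0.1%.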

Read-out in assay [8]: Intercellular Adhesion Molecule 1 (ICAM1), ICAM1 (gene 3383)
Briefly: BSK_hDFCGF_ICAM1: BioMAP Diversity Plus: hDFCGF Assay for Intercellular Adhesion Molecule 1 (ICAM1) Biomarker Activity (AID 2284287). Particulars: primary human foreskin fibroblasts. The gist of the method:
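ICAM-1 ELISA readout 24 h after dosing, DMSO as baseline, in human dermal foreskin fibroblast cultures. Cytotoxicity checked in parallel wells by SRB staining (0.1% SRB, 10% TCA fixation, 560 nm).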

Read-out in assay [9]: TIMP metallopeptidase inhibitor 2 (TIMP2), TIMP2 (gene 7077)
Briefly: BSK_hDFCGF_TIMP2: BioMAP Diversity Plus: hDFCGF Assay for TIMP metallopeptidase inhibitor 2 (TIMP2) Biomarker Activity (AID 2284289). The note with it: primary human foreskin fibroblasts. The gist of the method: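 Primary human foreskin fibroblasts in the hDFCGF system, dosed for 24 h; TIMP-2 level measured by ELISA, fitted in the positive direction against DMSO; cytotoxicity checked in parallel by sulforhodamine B total protein staining.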

Read-out in assay [10]: Thrombomodulin, THBD (gene 7056)
The experiment in a line: BSK_LPS_Thrombomodulin: BioMAP Diversity Plus: LPS Assay for Thrombomodulin Biomarker Activity (AID 2284296). Particulars: primary human HUVEC with PBMC. The gist of the method: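 Thrombomodulin on the surface of LPS-activated endothelial/PBMC co-cultures was quantified by ELISA at 24 hours post-dosing, with DMSO as baseline. Parallel SRB total-protein staining flagged overt cytotoxicity.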

Read-out in a further assay: CD69, CD69 (gene 969)
The experiment in a line: BSK_LPS_CD69: BioMAP Diversity Plus: LPS Assay for CD69 Biomarker Activity (AID 2284303). Particulars: primary human HUVEC with PBMC. A digest of the protocol: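 CD69 surface levels were read by ELISA after 24 h chemical treatment of an LPS-stimulated HUVEC plus PBMC co-culture; positive-direction fit against DMSO vehicle.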

Read-out in assay [11]: Vascular cell adhesion molecule 1 (VCAM1), VCAM1 (gene 7412)
Briefly: BSK_IMphg_VCAM1: BioMAP Diversity Plus: IMphg Assay for Vascular cell adhesion molecule 1 (VCAM1) Biomarker Activity (AID 2284286). The note with it: primary human endothelial cells with macrophages. A digest of the protocol:
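ELISA read-out of VCAM-1 on venular endothelial cell/macrophage co-cultures at 24 h post-treatment, with DMSO as baseline and positive-direction fitting. Parallel sulforhodamine B total-protein staining (560 nm) served as the overt cytotoxicity measure.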

Read-out in another assay: CD40, CD40 (gene 958)
The experiment in a line: BSK_IMphg_CD40: BioMAP Diversity Plus: IMphg Assay for CD40 Biomarker Activity (AID 2284288). The note with it: primary human endothelial cells with macrophages. A digest of the protocol: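 ELISA read-out of cell-surface CD40 at 24 h in human venular endothelial cell/macrophage co-cultures. Activity fitted in the positive direction against DMSO; parallel SRB staining (560 nm) gauges overt cytotoxicity.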

Read-out in assay [12]: Interleukin-1 alpha (IL1a), IL1A (gene 3552)
The experiment in a line: BSK_IMphg_IL1a: BioMAP Diversity Plus: IMphg Assay for Interleukin-1 alpha (IL1a) Biomarker Activity (AID 2284290). The note with it: primary human endothelial cells with macrophages. A digest of the protocol:
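IL-1α is quantified by ELISA at 24 h in the endothelial/macrophage IMphg co-culture, with gain of signal fitted relative to DMSO. Parallel SRB total-protein staining flags overt toxicity.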

Read-out in assay [13]: E-selectin (Homo sapiens) (UniProt P16581)
Briefly: BSK_IMphg_ESelectin: BioMAP Diversity Plus: IMphg Assay for Eselectin Biomarker Activity (AID 2284291). Particulars: primary human endothelial cells with macrophages. A digest of the protocol:
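Analysed against DMSO baseline in the positive fitting direction, this endpoint is an ELISA read of E-selectin. It comes from human venular endothelial cells co-cultured with macrophages, sampled 24 h post-dose.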

Assay [14] is described as follows: BSK_IMphg_SRB: Viability Assessment in the BioMAP Diversity Plus: IMphg Assay (AID 2284292).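 Also: measured one day after compound addition.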 Particulars: primary human endothelial cells with macrophages. The gist of the method: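 SRB viability endpoint: cultures of human endothelial cells plus macrophages fixed with 10% TCA, stained with 0.1% SRB, read at 560 nm 24 h post-dosing. Only gain-of-signal fitted, relative to DMSO.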

Read-out in assay [15]: Macrophage colony-stimulating factor (MCSF), CSF1 (gene 1435)
The experiment in a line: BSK_IMphg_MCSF: BioMAP Diversity Plus: IMphg Assay for Macrophage colony-stimulating factor (MCSF) Biomarker Activity (AID 2284293). Particulars: primary human endothelial cells with macrophages. The gist of the method:
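M-CSF was measured by ELISA in human venular endothelial cell/macrophage co-cultures dosed for 24 hours. Sulforhodamine B staining of parallel cultures assessed cytotoxicity; data fitted against DMSO baseline.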

Read-out in assay [16]: Interleukin-10 (IL10), IL10 (gene 3586)
Briefly: BSK_IMphg_IL10: BioMAP Diversity Plus: IMphg Assay for Interleukin-10 (IL10) Biomarker Activity (AID 2284294). Particulars: primary human endothelial cells with macrophages. A digest of the protocol:
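IL-10 read by ELISA after 24 h chemical exposure of primary human venular endothelial cell/macrophage cocultures, with DMSO as baseline. Parallel SRB staining (560 nm) gauged overt cytotoxicity.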

Assay [17] can be described thus: BSK_IMphg_SRB.Mphg: Macrophage Viability Assessment in the BioMAP Diversity Plus: IMphg Assay (AID 2284295). Particulars: primary human endothelial cells with macrophages. The gist of the method: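 Cytotoxicity read-out: parallel cultures fixed with 10% TCA, stained with 0.1% sulforhodamine B, read at 560 nm. System combines venular endothelium and macrophages; sampled 24 h post-dosing, fitted positively relative to DMSO control.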

Sequence of E-selectin (Homo sapiens) (P16581 whole entry, looked up): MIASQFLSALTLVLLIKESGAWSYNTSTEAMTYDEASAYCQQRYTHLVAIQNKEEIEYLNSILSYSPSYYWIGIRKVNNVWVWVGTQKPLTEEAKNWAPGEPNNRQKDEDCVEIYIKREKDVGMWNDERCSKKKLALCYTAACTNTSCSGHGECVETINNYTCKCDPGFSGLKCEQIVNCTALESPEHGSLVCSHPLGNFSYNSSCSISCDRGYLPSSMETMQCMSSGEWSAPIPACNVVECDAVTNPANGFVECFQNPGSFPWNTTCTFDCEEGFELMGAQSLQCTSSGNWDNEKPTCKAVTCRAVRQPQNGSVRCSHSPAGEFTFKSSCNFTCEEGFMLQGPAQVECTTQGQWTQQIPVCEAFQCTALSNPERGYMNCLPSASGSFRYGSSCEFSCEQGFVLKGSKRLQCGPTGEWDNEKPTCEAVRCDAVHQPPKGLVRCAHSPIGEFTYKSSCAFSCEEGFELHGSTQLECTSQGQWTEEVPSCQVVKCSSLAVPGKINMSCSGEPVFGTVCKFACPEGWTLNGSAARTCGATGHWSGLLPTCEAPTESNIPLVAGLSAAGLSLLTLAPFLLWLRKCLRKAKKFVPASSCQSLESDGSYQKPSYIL

For the molecule `CC(C)Cc1ccc(C(C)C(=O)O)cc1` (stereo not drawn), the molecule was called inactive in assay [1], in assay [2], in assay [3], in assay [4], in assay [5] and in assay [6]. The molecule was called inactive in [7].

For `c1ccc2scnc2c1`, the molecule was classed as inactive in assay [1], in assay [2], in assay [3], in assay [4], in [5] and in assay [6]. In assay [7], the outcome was inactive.

On to `CC(C)CCCC(C)(C)O`, for which the outcome in assay [8] was “inactive”; in [9], “inactive”; in [10], “inactive”; with CD69, CD69 (gene 969) it was “inactive”.

As for `CC(C)(CO)CO`, the outcome was “inactive” in assay [8]; “inactive” in [9]; “inactive” in assay [10]; “inactive” with CD69, CD69 (gene 969).

`OCC(F)(OC(F)(F)C(F)(OC(F)(F)C(F)(F)C(F)(F)F)C(F)(F)F)C(F)(F)F` (stereo not drawn): the outcome is “inactive” in assay [11]; “inactive” with CD40, CD40 (gene 958); “inactive” in [12]; “inactive” in assay [14]; “inactive” in assay [15]; “inactive” in assay [16]. Further, the outcome is “inactive” in [17]; “inactive” in [10]; “inactive” with CD69, CD69 (gene 969). Also, the AC50 (commonly the concentration giving half of the maximal activity seen) in assay [8] was 5.06 µM (active) and 2.52 µM (active); in assay [9], 2.07 µM (active) and 198 nM (active); in assay [13], 5.64 µM (active) and 3.5 µM (active); in [14], 6.17 µM (active); in assay [16], 3.33 µM (active); in assay [17] it was 4.31 µM (active). Moreover, the AC50 in the assay with CD69, CD69 (gene 969) was 4.81 µM (active).

With `O=C(O)C(F)(F)OC(F)(F)C(F)(F)OC(F)(F)C(F)(F)C(F)(F)C(F)(F)F`, the outcome in [11] is “inactive”; in assay [8] it was “inactive”; with CD40, CD40 (gene 958), “inactive”; in assay [9], “inactive”; in assay [12] it was “inactive”; in assay [13], “inactive”. Besides, the result in [14], in assay [15], in assay [17] and in assay [10] was inactive. Further, the AC50 was 30 µM (active) with CD40, CD40 (gene 958); 46.5 µM (active) and 49.5 µM (active) in assay [16]; 36 µM (active) and 32.4 µM (active) with CD69, CD69 (gene 969).

In the case of `CCCCN(CCO)CCO`, the outcome in [8] is “inactive”; in assay [9], “inactive”; in assay [10], “inactive”; with CD69, CD69 (gene 969) it was “inactive”. Moreover, in assay [9], the AC50 is 4.34 µM (active).

With `C=C(C)C(=O)OCCC(F)(F)C(F)(F)C(F)(F)C(F)(F)C(F)(F)C(F)(F)C(F)(F)C(F)(F)F`, the outcome in assay [11] is “inactive”; in assay [8], “inactive”; with CD40, CD40 (gene 958), “inactive”; in assay [9], “inactive”; in assay [12] it was “inactive”; in [13], “inactive”. Besides, the outcome is “inactive” in assay [14]; “inactive” in assay [15]; “inactive” in [16]; “inactive” in assay [17]; “inactive” in assay [10]; “inactive” in the assay with CD69, CD69 (gene 969). Moreover, the AC50 with CD40, CD40 (gene 958) is 2.53 µM (active).

Turning to `CCn1cc(C(=O)O)c(=O)c2ccc(C)nc21`, the outcome in [8] is “inactive”; in assay [9], “inactive”; in assay [10], “inactive”; with CD69, CD69 (gene 969), “inactive”.
